An excerpt weighted towards active compounds, which were near 3.5% of everything screened.
TEAD-YAP inh: TEAD-YAP interaction inhibition. HEK-TIYL cells, TEAD-Gal4/YAP UAS-luciferase luminescence. inhibition, % at 9.12 µM. actives 1.4% (n = 640,000); in the data active = inhibition above about 32%
MITF primary: human MITF inhibition, primary screen | O75030 | AlphaScreen MITF homodimerization, bead proximity signal | inhibition, % at 2.6 µM | actives 0.91% (n = 650,000); in the data active = inhibition above about 50%
GPR151 activ: activates the human receptor GPR151. activation, % at 11.2 µM. actives 1% (n = 650,000). AID 1508602. PathHunter beta-arrestin GPR151 cells, luminescence; in the data active = activation above about 4.9%
Target sequence (Q8TDV0 whole entry, looked up): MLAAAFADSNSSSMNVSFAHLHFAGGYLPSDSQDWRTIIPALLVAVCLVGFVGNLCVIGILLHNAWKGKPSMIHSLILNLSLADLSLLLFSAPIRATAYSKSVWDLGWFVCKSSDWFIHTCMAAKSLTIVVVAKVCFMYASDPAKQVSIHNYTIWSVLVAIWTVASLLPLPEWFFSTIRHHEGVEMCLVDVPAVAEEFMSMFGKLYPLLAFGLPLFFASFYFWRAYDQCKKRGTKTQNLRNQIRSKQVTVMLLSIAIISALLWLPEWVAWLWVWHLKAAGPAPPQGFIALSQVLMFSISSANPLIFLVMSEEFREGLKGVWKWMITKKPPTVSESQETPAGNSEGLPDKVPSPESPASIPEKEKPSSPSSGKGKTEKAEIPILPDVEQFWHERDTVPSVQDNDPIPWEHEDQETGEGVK
FBW7 activator: human FBW7 E3 ligase activation, primary screen. Q969H0. actives 0.13% (n = 650,000). AlphaScreen FBW7–phospho-cyclin E peptide binding, activator screen. normalized activity (activation), % at 26.1 µM. AID 1259310; in the data active = normalized activity above about 1.9%;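 note: purified mutant Fbw7 with reduced substrate affinity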
GPR151 conf act: confirmation of human GPR151 activators. GPR151 PathHunter beta-arrestin cells, luminescence, 90 min; % of EA-reagent control over plate median. shares compounds with GPR151 activ. 6,700 tested, under 10 active. activation, % at 11.2 µM;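 active = mean percent activation across replicates above the confirmation screen cutoff of 4.91%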
GPR119 counter: counter-screen for GPR151 activators: effect on human GPR119; actives 0.3% (n = 6,700); GPR119 PathHunter beta-arrestin cells, luminescence, 90 min; 0 = compound-well median, 100 = enzyme-acceptor control; AID 1508611; activation, % at 11.2 µM; shares compounds with GPR151 activ;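 active = mean percent activation in the counterscreen above 29.09%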;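 note: counterscreen on off-target GPR119 to flag nonselective hits from the GPR151 activator screen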
A number is an active result; – = inactive; · = not tested or not shown.

SMILES	TEAD-YAP inh	MITF primary	GPR151 activ	FBW7 activator	GPR151 conf act	GPR119 counter
Cc1ccc(-n2c3c(cc(C(=O)Nc4ccc(F)cc4)c2=O)C(=O)CCC3)cc1	–	–	5.5	–	–	–
O=C(CNC(=S)N(Cc1cccs1)C1CCCCC1)NC1CCCC1	–	–	6.2	–	–	–
CCCN1CCN(c2c(-c3ccc(C(C)C)cc3)c(=O)c2=O)CC1	–	–	–	–	·	·
Cc1c(C#N)c2nc3c(c(-c4ccccc4)c2n1-c1ccccc1)CCCC3	–	–	6.1	–	–	–
O=C(c1nccs1)C1CCN(C(=O)c2cc3c(s2)CCC3)CC1	–	–	–	–	·	·
CC(=O)c1ccc(Nc2c(-c3ccccc3)c(=O)c2=O)cc1	–	–	5.4	–	–	–
CCOc1ccccc1CNc1ccc(N2CCN(C(C)=O)CC2)cc1	–	–	–	–	·	·
CCOC(=O)c1nn(CCO)c2c1CN(Cc1cccc(Cl)c1)CC2	–	–	10.4	–	–	–
O=C1NC(=Nc2ccccc2)S/C1=C/c1ccccc1	–	–	–	–	·	·
C=C(C)COc1c(I)cc(C=O)cc1OC	–	–	6.6	–	–	–
CCOCCCNC(=O)c1ccc2nc(-c3ccco3)c(-c3ccco3)nc2c1	–	–	–	–	·	·
O=C(CSc1nc2ccccc2c(=O)n1CC1CCC(C(=O)NCCc2ccccc2)CC1)NCCC1=CCCCC1 (centres undefined)	–	–	–	–	·	·
Nc1ccc(-c2nc3cc(N)ccc3o2)c(O)c1	–	–	–	–	·	·
COc1cccc(C2C(C#N)=C(N)Oc3cc(N)ccc32)c1OC (centres undefined)	–	–	–	–	·	·
COC(=O)NCC12CC3CC(CC(C3)C1)C2	–	–	8.9	–	–	–
CCCCCn1c(SCc2ccccn2)nc2cc(C(=O)N3CCN(c4ccccc4)CC3)ccc2c1=O	–	–	5.1	–	–	–
CCCNc1nc(Nc2ccncn2)nc2c1ncn2C1CCCCC1	–	–	4.9	–	–	–
CN(c1ccccc1)S(=O)(=O)c1nnc(NC(=O)c2ccccc2F)s1	–	–	10	–	–	–
COc1ccc(S(=O)(=O)N(CC(=O)O)Cc2ccccc2)cc1C	–	–	–	–	·	·
NC(=O)COC(=O)/C=C/c1ccc(Cl)cc1	–	–	5.6	–	–	–
Cc1c(C(=O)N/N=C/c2cccc(OC(=O)N3CCOCC3)c2)nnn1-c1nonc1N	–	–	–	–	·	·
CCCCCCc1cc(O)c2c(C)cc(=O)oc2c1	–	–	7.0	–	–	–
CC1=C(C(=O)Nc2cccc(C(F)(F)F)c2)C(c2cccs2)C2=C(CCCC2=O)N1 (centres undefined)	–	–	6.5	–	–	–
Cc1cc2nc(C3CCCN3C(=O)CN3CCCCC3)[nH]c2cc1C (centres undefined)	–	–	–	–	·	·
CC(=O)c1cccc(NC(=O)COc2c(C)cccc2C)c1	–	–	5.2	–	–	–
SMILES	TEAD-YAP inh	MITF primary	GPR151 activ	FBW7 activator	GPR151 conf act	GPR119 counter
CCCCc1nnc(NC(=O)C(Cc2ccccc2)N2C(=O)c3ccccc3C2=O)s1 (centres undefined)	–	–	–	–	·	·
COc1ccccc1CCc1nnc(CCC(=O)N(C)CCn2nc(C)cc2C)o1	–	–	–	–	·	·
O=C1OC(Nc2ccc(F)cc2)c2ccccc21 (centres undefined)	–	–	–	–	·	·
O=C(COc1ccc(/C=C2/NC(=O)N(c3ccccc3)C2=O)cc1Cl)Nc1ccccc1	–	–	9.0	–	–	–
CCc1cccc(NC(=O)CCS(=O)(=O)c2ccc3c(c2)CC(C)N3C(=O)C2CC2)c1 (centres undefined)	–	–	6.2	–	–	–
Cc1ncn(-c2ccc(Nc3nccc(-c4ccc(C#N)c(N5CCCC5)c4)n3)cc2)n1	–	–	–	–	·	·
O=S(=O)(c1ccc(-c2cn3cc(Cl)ccc3n2)cc1)N1CCCCC1	–	–	–	–	·	·
O=C(Cc1ccccc1)Nc1cccc(C(=O)OCC(=O)c2ccc([N+](=O)[O-])cc2)c1	–	–	–	–	·	·
CCc1cc2c(=O)c(-c3ccc4c(c3)OCO4)coc2cc1O	–	–	–	–	·	·

Source: PubChem
